IL-2 act: activators of IL-2 | IL-2 activation reporter assay, cell-based qHTS; stimulated with anti-CD3/CD4/CD28 beads; in transgenic mouse T cells | activation, % (series mostly up to about 46 µM) | 0.065% of 360,000 active; in the data active = activation above about 50%; inconclusive = mostly about 30% to 49%; also: 0% is about no effect
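Unstimulated transgenic mouse T cells preincubated 60 min with compound, then stimulated with anti-CD3/anti-CD4-coated beads plus anti-CD28 for 18 h at 37 degrees C. IL-2 response read as EGFP and DsRed fluorescence by plate cytometry.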
PKM2 act: PKM2 (human) enzyme activation. P14618. purified PKM2, Kinase-Glo ATP luminescence, activation; response scale: 0% is enzyme alone, no compound. Potency, µM (titrated, usually from 57.5 µM), for inactives: at the highest dose activation, usual class: activators. 0.34% of 260,000 active. AID 1631; also: potency is read from the fitted curve at half-maximal effect; % is scaled to controls: 0 for no effect and ±100 for the full control effect; nearly all actives have a fitted effect of over 55% in size
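Purified hPK-M2 (>95%) run at intermediate activity with 0.1 mM ADP and 0.5 mM PEP in 50 mM imidazole pH 7.2, KCl, MgCl2; 1 h room temperature. ATP formed read by Kinase-Glo luminescence; normalized to uninhibited and no-enzyme controls.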
S-ASM inh: human S-ASM enzyme inhibition | P17405 | placental ASM, HMU-PC fluorogenic substrate, 60 min | Potency, µM (titrated, usually from 57.5 µM), for inactives: top-dose activity change, negative = inhibition, hits mostly inhibitors | 0.006% of 340,000 active; also: potency is read from the fitted curve at half-maximal effect
Target sequence (P17405 47-631 limits assumed): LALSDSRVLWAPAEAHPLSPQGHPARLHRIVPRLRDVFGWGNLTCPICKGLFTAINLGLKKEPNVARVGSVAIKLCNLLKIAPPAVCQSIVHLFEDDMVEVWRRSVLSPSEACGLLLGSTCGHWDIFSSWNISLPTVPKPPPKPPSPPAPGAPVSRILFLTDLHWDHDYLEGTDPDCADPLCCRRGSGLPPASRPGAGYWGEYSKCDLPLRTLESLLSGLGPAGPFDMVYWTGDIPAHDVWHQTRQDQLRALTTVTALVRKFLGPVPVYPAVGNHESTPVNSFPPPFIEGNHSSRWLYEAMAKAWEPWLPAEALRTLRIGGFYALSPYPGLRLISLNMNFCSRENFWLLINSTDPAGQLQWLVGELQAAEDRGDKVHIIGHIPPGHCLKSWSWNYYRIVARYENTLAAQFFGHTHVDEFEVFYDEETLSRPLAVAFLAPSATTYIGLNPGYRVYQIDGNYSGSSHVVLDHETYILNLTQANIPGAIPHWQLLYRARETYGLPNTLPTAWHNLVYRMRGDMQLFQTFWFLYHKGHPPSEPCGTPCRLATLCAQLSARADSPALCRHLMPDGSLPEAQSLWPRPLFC
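Fluorescence read-out (Ex 386 nm, Em 447 nm) after stopping the reaction at pH 10. Enzyme: ASM from human placenta; substrate HMU-PC0, 9 uM final; 60 min, 37 °C. Compound preincubation 10 min, ambient temperature.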
Starred values were filed as active, the others as inactive; ? = inconclusive; . = no result given; [ ] = another dose, or the depositor's remark. Only some compounds are listed: those with a hit (about 0.33% of all), similar ones and a draw of the others. Unless noted, calls follow the shape of the dose curve; as a rule, active = well fitted curve in the direction sought with a large enough effect; inconclusive = small, poorly fitted or top-dose-only effect, or another doubt; inactive = no such curve, though single readings can be large; an effect the other way counts as inactive or inconclusive.

SMILES	IL-2 act	PKM2 act	S-ASM inh
CS(=O)(=O)N1CCN(C(=O)c2ccc3c(c2)OCCO3)CC1	0	9%	4%
Cc1cccc(-n2[nH]c(C)c(C=Nc3ccc4[nH]c(=O)[nH]c4c3)c2=O)c1	?	0%	-25%
COc1ccc(Cn2c(=O)[nH]c3cc(C(=O)N4CCN(Cc5ccccc5)CC4)ccc3c2=O)cc1	0	13µM*	18%
COc1ccc(/C(C)=N/NC(=S)NCCc2ccccc2)cc1	-2	-9%	-10%
Fc1ccc(/C=N/NC2=Nc3cccc4cccc2c34)cc1	119*	-3%	-19%
Clc1ccc(-n2nnc(-c3cccnc3Cl)n2)cc1Cl	-1	-4%	-4%
CC(OC(=O)C(C)N1C(=O)C2C3C=CC(C4CC34)C2C1=O)C(=O)c1ccccc1 (centres undefined)	0	1%	2%
CNc1cccc(-c2cc(OC)c(OC)c(OC)c2)n1	1	.	.
COC(=O)c1cccc(-n2c(CCC(=O)O)ccc2-c2cccs2)c1	-2	18µM*	5%
CC(=O)CCc1oc2ccc([N+](=O)[O-])cc2c1-c1ccc(C)o1	-4	2%	3%
COc1cnn(-c2cccc(C(F)(F)F)c2)c(=O)c1Cl	0	.	2%
Cc1ccc(NC(=O)c2cc(-n3cnnc3)ccc2Cl)cc1	1	0%	-3%
CCOc1cc(/C=C2/NC(=O)N(CC(=O)OC)C2=O)ccc1OC	1	1%	50%
Cc1ccc(NC(=O)CN(C)C(=O)C2CCC2)cc1	-4	.	1%
COc1cc(OC)cc(C(=O)N2CCN(S(=O)(=O)c3ccc4c(c3)OCCO4)CC2)c1	-1	.	.
O=C(NCc1ccc(F)cc1)Nc1nnc([C@@H]2C[C@H](O)[C@@H](CO)O2)s1	2	.	.
Nc1c(N(Cc2ccco2)C(=O)c2ccc(Br)cc2)c(=O)[nH]c(=O)n1Cc1ccccc1	1	.	0%
CN1CCN(NC(=O)c2cc(S(=O)(=O)Nc3ccc(Cl)cc3)ccc2Cl)CC1	0	-2%	3%
COc1ccc2[nH]c(=O)cc(C(=O)O)c2c1	0	0%	330%
COc1ccc(C2C3=C(CC(c4ccco4)CC3=O)Nc3ccccc3N2C(C)=O)cc1 (centres undefined)	0	0%	2%
COc1ccccc1NC(=O)N(Cc1ccco1)Cc1cc2cc(C)cc(C)c2[nH]c1=O	1	1%	-13%
COc1ccccc1NC(=O)N(Cc1ccco1)Cc1cc2ccc(C)c(C)c2[nH]c1=O	-1	16µM*	-9%
C=CCn1c(C)c(/C=C/c2cc[n+](C)cc2)c2ccccc21	122*	-4%	-21%
COc1cc(/C=C2/C(=N)N3C(c4ccccc4)=CSC3=NC2=O)ccc1OCC(=O)O	1	0%	2.5µM*
CC(=O)CCc1oc2c([N+](=O)[O-])cccc2c1-c1ccc(C)o1	-1	10µM*	-5%
SMILES	IL-2 act	PKM2 act	S-ASM inh
COc1ccc(NC2CCCN(C(=O)CCCn3cncn3)C2)cc1 (centres undefined)	.	-1%	.
O=C(c1ccc(S(=O)(=O)NCc2ccco2)cc1)N1CCN(Cc2ccccc2)CC1	0	7.9µM*	2%
COc1ccc(S(=O)(=O)NCc2ccncc2)cc1NC(=O)c1ccccc1	-3	.	1%
O=C(NNC(=O)c1cccnc1)NC1CCCCC1	0	0%	10%
N/C(=N\OC(=O)CCn1cccc(C(F)(F)F)c1=O)c1ccc(Cl)cc1	0	15%	-2%
COC1C(CO)OC(n2c3c(Cl)cccc3c3c4c(c5c6cccc(Cl)c6[nH]c5c32)C(=O)NC4=O)C(O)C1O (centres undefined)	62*	.	-7%
CCOC(=O)c1cc2c(ccn2C)n1CC(=O)N1CCN(c2cccc(C(F)(F)F)c2)CC1	1	32µM*	-16%
Cc1ccc(S(=O)(=O)Nc2ccc3ccccc3n2)cc1	2	18%	4%
COCCOC(=O)c1[nH]c2c(c1C)C(=O)CC(c1ccco1)C2 (centres undefined)	-3	?	-2%
CC(=O)NC(c1ccc(C)cc1)c1cc([N+](=O)[O-])c2cccnc2c1O (centres undefined)	1	15%	-6%
CCN1/C(=C/c2ccc3cc(C)ccc3[n+]2CC)Sc2cc(C)ccc21	15	-13%	-18%
CCOC(=O)Nc1cccc(NC(=O)c2ccccc2F)c1	3	-1%	3%
Cc1onc(-c2ccccc2)c1CNS(=O)(=O)c1ccccc1	-2	10%	-2%
CN(CC(=O)Nc1cccc(F)c1)C(=O)c1cn(-c2ccccc2)nc1-c1cccs1	-1	.	.
CCOc1ccc(CN2CCN(C(=O)c3ccccc3)CC2)cc1	0	1%	8%
C/C=C\C=C\C(=O)N1CC2(CC(c3cccc(NC(=O)CC)c3)=NO2)C[C@H]1C(N)=O (some centres undefined)	-2	7.9µM*	1%
Cc1ccc(S(=O)(=O)N2CCN(S(=O)(=O)c3ccc4c(c3)OCCO4)CC2)cc1	0	?	1%
C/C=C(\C)C(=O)N1CC2(CC(c3cccc(NC(=O)COc4ccc(Cl)cc4)c3)=NO2)C[C@@H]1C(N)=O (some centres undefined)	0	2%	-1%
O=C(CN1CCN(S(=O)(=O)c2ccc(F)cc2)CC1)Nc1ccc2c(c1)OCCO2	-1	7%	0%
Cc1cccc(CN2CCN(c3nc4nonc4nc3NC3CC3)CC2)c1	1	2%	3%
COc1cc(C)c(S(=O)(=O)Nc2ccccc2F)cc1C	-3	28%	0%
CCCCCCCCOc1ccc(C2CC(=O)NC2=O)cc1 (centres undefined)	-1	0%	?
Cc1ccc(S(=O)(=O)N2CCOCC2)cc1NC(=O)COC(=O)c1ccco1	81*	.	.
CCn1cc(/C=C/c2cc[n+](C)cc2)c2ccccc21	113*	.	?
O=C(N=c1ccn(-c2nc3ccccc3nc2NS(=O)(=O)c2ccc(Cl)cc2)cc1)c1cccs1	244*	-1%	251%
SMILES	IL-2 act	PKM2 act	S-ASM inh
CCOc1ccc(/C=N/Nc2ccccc2)cc1	1	.	0%
Nc1nc2ccc(O)cc2s1	0	3%	4%
N/C(=N\N=C\c1ccc2c(c1)OCO2)SC1CC(=O)N(c2ccc(C(=O)O)cc2)C1=O (centres undefined)	0	35µM*	-2%
CC(C)(C)N(NC(=O)c1ccccc1)C(=O)c1cccc(C(=O)N(NC(=O)c2ccccc2)C(C)(C)C)c1	0	0%	1%
Cc1ccccc1NC(=O)CSc1nnc(-c2ccco2)c(-c2ccco2)n1	0	23%	-13%
CCCSc1ccccc1C(=O)N1CCN(C(=O)c2ccco2)CC1	-1	-11%	0%
CC(=O)c1c(N2CCCC2)[nH]c(-c2ccccc2)nc1=S	-2	0%	2%
CCn1c(SCC(=O)N/N=C/C=C\c2ccco2)nc2ccccc21	-4	?	-3%
O=C(NC1CC1)C1=C[C@@H](c2csc3ccccc23)C[C@@H](OCCCCO)O1	0	14µM*	7%

High-throughput results (PubChem BioAssay)
